Records with an inconclusive call do not appear. Calls of active or inactive are those of the source. Unless noted, calls follow the shape of the dose curve; as a rule, active = well fitted curve in the direction sought with a large enough effect; inconclusive = small, poorly fitted or top-dose-only effect, or another doubt; inactive = no such curve, though single readings can be large; an effect the other way counts as inactive or inconclusive.
What was measured:
[1] = AP1 Signaling Pathway (AID 357; active = well fitted curve in either direction with a large enough effect, not every such curve was filed as active;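 also: ME-180 reporter cells stimulated with EGF at its EC50 level; % is scaled to controls: 0 for no effect and ±100 for the full control effect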); settings: ME-180 AP-1-bla reporter, EGF-induced, beta-lactamase ratio, 5 h; at 38 µM (top of the series)
How it was run: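 Cells are seeded overnight, exposed to compound titrations and an EC50 level of EGF for 5 hours at 37 °C, then loaded with CCF4 dye for 2.5 hours. Beta-lactamase activity under the AP-1 element is read as a blue/green ratio.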

[2] = NFAT Signaling Pathway (AID 444; active = well fitted curve in either direction with a large enough effect, not every such curve was filed as active;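 also: carbachol stimulus at about its EC50 of 1 µM final; % is scaled to controls: 0 for no effect and ±100 for the full control effect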); settings: Jurkat NFAT-bla M1, carbachol, beta-lactamase ratio, 5 h; at 38 µM (top of the series)
How it was run: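 Jurkat cells carrying an NFAT-driven β-lactamase reporter and co-transfected muscarinic M1 receptor were treated with compound plus carbachol (1 uM final, an EC50 level) for 5 h at 37 °C. CCF4 loading followed for 1 h at RT; 460/530 nm ratio gave %activity.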

[3] = Stat Signaling Pathway (AID 446; active = well fitted curve in either direction with a large enough effect, not every such curve was filed as active;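 also: ME-180 cervical cancer cells given 40 pM IL-6 alongside compound; SIE-controlled beta-lactamase reporter measured as 460/530 nm FRET emission ratio; % is scaled to controls: 0 for no effect and ±100 for the full control effect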); settings: ME-180 SIE beta-lactamase reporter, IL-6 stimulated, 5 h; at 38 µM (top of the series)
How it was run: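 Screening format detects activators and inhibitors alike: ME-180 SIE-bla cells stimulated at 40 pM IL-6 for 5 hrs with compound, then dual-emission beta-lactamase read at 405 nm excitation.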

[4] = biological target: Glucocorticoid receptor (Homo sapiens) (UniProt P04150); experiment: GR-GFP Redistribution (AID 450;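 active = compounds whose dose series gives a full or clear partial fitted curve of increased nuclear translocation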; also: potency is read from the fitted curve at half-maximal effect); settings: U2OS GR-GFP nuclear translocation, laser cytometry, 2 h
Glucocorticoid receptor (Homo sapiens), sequence (P04150 whole entry, looked up, the tested form may be a part): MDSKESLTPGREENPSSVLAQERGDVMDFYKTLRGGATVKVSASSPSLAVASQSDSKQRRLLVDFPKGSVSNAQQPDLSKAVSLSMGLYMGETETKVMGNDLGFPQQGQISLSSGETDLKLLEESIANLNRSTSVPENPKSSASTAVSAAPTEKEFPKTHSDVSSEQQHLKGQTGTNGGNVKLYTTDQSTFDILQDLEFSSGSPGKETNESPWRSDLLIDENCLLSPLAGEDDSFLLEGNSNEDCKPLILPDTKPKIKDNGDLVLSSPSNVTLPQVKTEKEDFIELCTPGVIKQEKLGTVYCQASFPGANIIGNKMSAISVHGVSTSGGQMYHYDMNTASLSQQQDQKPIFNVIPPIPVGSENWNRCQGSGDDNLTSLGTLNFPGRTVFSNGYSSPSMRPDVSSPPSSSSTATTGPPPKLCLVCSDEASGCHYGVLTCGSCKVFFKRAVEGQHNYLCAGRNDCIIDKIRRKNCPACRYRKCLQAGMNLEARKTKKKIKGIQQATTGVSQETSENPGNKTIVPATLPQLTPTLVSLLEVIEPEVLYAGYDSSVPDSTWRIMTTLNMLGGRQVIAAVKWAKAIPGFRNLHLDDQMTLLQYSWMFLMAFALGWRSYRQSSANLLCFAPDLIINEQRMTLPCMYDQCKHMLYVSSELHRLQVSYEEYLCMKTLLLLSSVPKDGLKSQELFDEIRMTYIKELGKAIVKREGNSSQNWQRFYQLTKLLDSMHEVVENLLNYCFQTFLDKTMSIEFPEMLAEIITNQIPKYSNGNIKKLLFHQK

[5] = biological target: Glucocorticoid receptor (Homo sapiens) (UniProt P04150); experiment: GR-EFC Redistribution (AID 451; calls by dose curve; also: potency is read from the fitted curve at half-maximal effect); settings: CHO-K1 GR-EFC translocation, beta-gal luminescence, 2 h
How it was run: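 CHO-K1 cells stably expressing nuclear-localized β-gal enzyme acceptor and GR fused C-terminally to the enzyme donor fragment; ligand-driven nuclear translocation restores β-gal by complementation. Compounds titrated up to 46 uM final, 2 h at 37 °C; luminescence read.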

[6] = biological target: Mitogen-activated protein kinase 10 (Mus musculus) (UniProt Q61831); experiment: JNK3 AlphaScreen Assay (AID 530; active = well fitted curve in either direction with a large enough effect, not every such curve was filed as active;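 also: kinase came from lysate of stimulated human HepG2 cells; signal reports phosphorylation of biotinylated GST-cJun 1-79 at Ser73 with 10 µM ATP; % is scaled to controls: 0 for no effect and ±100 for the full control effect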)
How it was run: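 Inhibitors reduce antibody binding to phosphorylated biotin-cJun, lowering AlphaScreen luminescence. Lysates from HepG2 cells pre-activated by IL-1beta plus TNF-alpha supplied JNK3; compounds were titrated.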

[7] = biological target: 3',5'-cyclic-AMP phosphodiesterase 4B (Homo sapiens) (UniProt Q07343); experiment: qHTS Assay for Inhibitors of PDE-IV (AID 607; active = well fitted activation curve with a large enough effect in the main read-out, with a control signal flat, not every such curve was filed as active; also: % of control where 0% means no effect)
3',5'-cyclic-AMP phosphodiesterase 4B (Homo sapiens), sequence (Q07343 whole entry, looked up): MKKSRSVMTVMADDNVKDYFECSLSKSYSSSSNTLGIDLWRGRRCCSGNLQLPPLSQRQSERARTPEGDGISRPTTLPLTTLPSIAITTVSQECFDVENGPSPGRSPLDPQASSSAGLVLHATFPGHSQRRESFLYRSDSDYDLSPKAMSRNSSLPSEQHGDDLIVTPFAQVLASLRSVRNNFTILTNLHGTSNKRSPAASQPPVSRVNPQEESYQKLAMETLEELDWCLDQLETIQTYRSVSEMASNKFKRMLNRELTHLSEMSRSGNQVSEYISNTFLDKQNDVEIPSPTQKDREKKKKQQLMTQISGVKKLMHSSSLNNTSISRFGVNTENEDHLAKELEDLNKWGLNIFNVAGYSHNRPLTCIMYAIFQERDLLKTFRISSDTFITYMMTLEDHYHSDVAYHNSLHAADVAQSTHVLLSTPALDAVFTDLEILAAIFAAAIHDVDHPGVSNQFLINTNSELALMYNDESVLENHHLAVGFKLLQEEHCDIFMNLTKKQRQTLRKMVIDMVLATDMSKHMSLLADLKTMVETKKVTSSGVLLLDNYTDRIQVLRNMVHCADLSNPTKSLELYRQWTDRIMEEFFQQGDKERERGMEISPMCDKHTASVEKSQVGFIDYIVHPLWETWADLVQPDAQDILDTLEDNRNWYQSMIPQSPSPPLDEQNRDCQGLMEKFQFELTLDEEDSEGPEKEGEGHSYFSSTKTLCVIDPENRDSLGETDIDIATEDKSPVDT
How it was run: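 The readout is membrane depolarisation from a cAMP-sensing CNG channel, detected with a potential dye at ex 535/em 590. Cells were HEK293-derived (endogenous PDE-IV) at 1000 cells/well, titrated up to 22.9 uM final.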

[8] = biological target: Guanine nucleotide-binding protein G(i) subunit alpha-1 (Homo sapiens) (UniProt P63096); experiment: qHTS Assay for Inhibitors of RGS12 GoLoco Motif Activity (Green Fluorophore) (AID 879);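 also: 0% = labeled peptide with Gαi1 and full inhibition = labeled peptide alone without protein; negative values mean loss of peptide binding seen as reduced polarization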
Guanine nucleotide-binding protein G(i) subunit alpha-1 (Homo sapiens), sequence (P63096 whole entry, looked up): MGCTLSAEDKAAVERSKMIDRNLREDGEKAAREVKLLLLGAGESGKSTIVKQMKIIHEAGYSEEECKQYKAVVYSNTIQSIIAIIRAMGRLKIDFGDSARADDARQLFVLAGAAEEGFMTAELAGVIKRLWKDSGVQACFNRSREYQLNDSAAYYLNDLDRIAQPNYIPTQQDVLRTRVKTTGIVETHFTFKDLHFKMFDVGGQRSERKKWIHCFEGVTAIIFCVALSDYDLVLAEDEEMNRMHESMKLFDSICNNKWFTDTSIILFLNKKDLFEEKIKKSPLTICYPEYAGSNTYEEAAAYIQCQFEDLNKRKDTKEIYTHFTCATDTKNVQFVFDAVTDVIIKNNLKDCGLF
How it was run: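 Fluorescence polarization assay: 50 nM Gαi1 with 10 nM FITC-labeled RGS12 GoLoco peptide in 10 mM Tris pH 7.5, 150 mM NaCl, 0.1 mM GDP, 0.05% NP40, 10 min at room temperature with compound.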

[9] = qHTS Assay for Identification of Small Molecule Antagonists for NFkB Signaling Pathway (AID 895; active = well fitted inhibition curve with a large enough effect in the signal ratio, with a control signal flat, not every such curve was filed as active; the % refers to the signal ratio; also: % is scaled to controls: 0 for no effect and ±100 for the full control effect)
How it was run: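 NFkB-bla ME-180 cervical carcinoma cells with beta-lactamase reporter under NFkB response element; compounds added, then TNF alpha at 10 pM final (EC50), 5 h at 37 C. LiveBLAzer substrate 2 h, room temperature; emission 460/530 nm at 405 nm excitation.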

[10] = qHTS Assay for Identification of Small Molecule Agonists for Thrombopoietin (TPO) Signaling Pathway (AID 917); also: % is scaled to controls: 0 for no effect and ±100 for the full control effect
How it was run: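 IL-3-dependent murine pro-B Ba/F3 cells, stably transfected with human TPO receptor and GpIIb-promoter luciferase, are incubated 24 hrs at 37 C with test compound and 26 pM TPO; luciferase signal is read after 10 min at room temperature.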

[11] = biological target: Muscarinic acetylcholine receptor M1 (Rattus norvegicus) (UniProt P08482); experiment: qHTS Assay for Antagonists of Acetylcholine Muscarinic M1 Receptor: Kinetic Measurement of Intracellular Calcium Response (AID 943);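 also: Fluo-4 calcium signal as peak divided by basal fluorescence over 4 min; nearly all actives have a fitted effect of over 75% in size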
Muscarinic acetylcholine receptor M1 (Rattus norvegicus), sequence (P08482 whole entry, looked up): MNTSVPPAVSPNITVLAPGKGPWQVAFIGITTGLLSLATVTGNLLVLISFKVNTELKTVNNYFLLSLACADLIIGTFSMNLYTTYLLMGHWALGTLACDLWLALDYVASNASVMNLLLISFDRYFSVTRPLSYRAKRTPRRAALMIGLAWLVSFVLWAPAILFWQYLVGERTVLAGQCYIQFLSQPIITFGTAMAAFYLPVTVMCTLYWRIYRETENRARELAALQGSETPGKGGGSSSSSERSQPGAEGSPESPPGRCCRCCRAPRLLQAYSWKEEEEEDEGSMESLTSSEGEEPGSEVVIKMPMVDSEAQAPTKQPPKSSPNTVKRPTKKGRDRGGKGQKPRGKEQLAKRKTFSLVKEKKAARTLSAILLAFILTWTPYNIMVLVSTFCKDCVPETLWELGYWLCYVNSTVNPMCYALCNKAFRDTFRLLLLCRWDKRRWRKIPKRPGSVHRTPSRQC
How it was run: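 Rat M1-CHO cells, 2000/well, overnight → Fluo-4 no-wash dye with probenecid, 1 h 37C → compound 10 min, room temp → basal read 6 s → carbachol EC80 (100 nM) → 4 min kinetic read; peak/basal.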

[12] = biological target: Muscarinic acetylcholine receptor M1 (Rattus norvegicus) (UniProt P08482); experiment: qHTS Assay for Antagonists of Acetylcholine Muscarinic M1 Receptor: Measurement of IP-One Response (AID 944); also: nearly all actives have a fitted effect of over 75% in size
How it was run: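 M1-CHO (rat), 2000 cells/well, overnight recovery; cpd 10 min; carbachol EC80 (200 nM), 30 min, HEPES buffer + 50 mM LiCl pH 7.4; IP-One HTRF, Ex 337, Em 620/665 nm.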

[13] = biological target: Pyruvate kinase (Leishmania mexicana) (UniProt Q27686); experiment: qHTS Validation Assay for Inhibitors of Leishmania Mexicana Pyruvate Kinase (AID 945);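 also: 0% = DMSO only neutral control wells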
Pyruvate kinase (Leishmania mexicana), sequence (Q27686 2-499 E452W): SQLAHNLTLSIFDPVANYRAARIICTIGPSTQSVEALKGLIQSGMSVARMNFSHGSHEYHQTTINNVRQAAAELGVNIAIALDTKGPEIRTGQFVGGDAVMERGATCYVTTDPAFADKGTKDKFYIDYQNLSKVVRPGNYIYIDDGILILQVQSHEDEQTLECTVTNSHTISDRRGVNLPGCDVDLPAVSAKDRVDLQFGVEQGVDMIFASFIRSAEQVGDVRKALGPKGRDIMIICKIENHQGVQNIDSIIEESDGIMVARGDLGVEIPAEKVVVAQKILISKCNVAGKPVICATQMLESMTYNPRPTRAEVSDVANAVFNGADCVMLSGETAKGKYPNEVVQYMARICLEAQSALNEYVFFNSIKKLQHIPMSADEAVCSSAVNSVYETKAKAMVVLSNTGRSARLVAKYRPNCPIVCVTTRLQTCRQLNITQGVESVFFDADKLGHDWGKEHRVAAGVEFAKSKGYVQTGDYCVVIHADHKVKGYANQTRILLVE
How it was run: (§1)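 Luminescent ATP detection (PKLight) after a 1 h room-temperature reaction of 0.2 nM LmPYK E451W mutant with 0.5 mM PEP and 0.1 mM ADP at pH 7.2. Activity is normalized to DMSO-only control wells.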

[14] = biological target: Pyruvate kinase PKM (Homo sapiens) (UniProt P14618); experiment: qHTS Assay for Activators of Human Muscle Pyruvate Kinase (AID 954; active = well fitted curve in the direction sought with a large enough effect, not every such curve was filed as active;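 also: 0% = uninhibited enzyme and -100% = no enzyme or full thiadiazolimine inhibition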)
How it was run: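 Reaction: 0.1 nM purified PKM2 with 0.5 mM phosphoenolpyruvate and 0.1 mM ADP, room temperature, 1 h. Readout: luciferase-based ATP luminescence after stop reagent. Activators judged against a 0.3 nM enzyme column.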

[15] = biological target: Pyruvate kinase (Leishmania mexicana) (UniProt Q27686); experiment: qHTS Validation Assay for Activators of Leishmania Mexicana Pyruvate Kinase (AID 959)
How it was run: as §1

[16] = biological target: Alpha-galactosidase A (Homo sapiens) (UniProt P06280); experiment: Counterscreen for Glucocerebrosidase Inhibitors: qHTS Assay for Human alpha-Galactosidase at pH 4.5 (AID 992); also: 0% is about no effect
How it was run: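 Concentration-response curves (0.7 nM to 77 uM final) were modeled with the Hill equation to give AC50. Reactions: 2 nM enzyme, 80 uM fluorogenic alpha-galactoside, pH 4.5 citric acid buffer, 20 min, room temperature.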

[17] = biological target: alpha-glucosidase (Oryza sativa, rice) (UniProt Q653V4); experiment: Counterscreen for Glucocerebrosidase Inhibitors: qHTS Assay for Rice alpha-Glucosidase at pH 5.0 (AID 997);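 also: 0% = full activity with enzyme and -100% = basal without enzyme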
How it was run: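 Rice alpha-glucosidase (4 nM final) with 400 uM 4-methylumbelliferyl-alpha-D-glucopyranoside in citrate buffer pH 5.0, 20 min at room temperature, stopped at pH 10; fluorescence 365/440 nm, compounds 0.7 nM–77 uM, AC50 from Hill fits.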

[18] = qHTS Assay for Lipid Storage Modulators (AID 1519; calls by dose curve); settings: Drosophila S3 cells, BODIPY lipid droplet/cell ratio, laser cytometry, cells loaded with oleic acid; for activity change, negative = inhibition: at 57.5 µM (top of the series)
How it was run: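 Cells seeded at 5,000 per well were treated with compounds over a concentration series and loaded with oleic acid (400 uM, as added). Lipid droplet fluorescence (488 nm excitation, 500-530 nm channel) was read by laser-scanning cytometry and normalized to 20 uM Triacsin C.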

[19] = biological target: DNA dC->dU-editing enzyme APOBEC-3G (Homo sapiens) (UniProt Q9HC16); experiment: qHTS for inhibitors of Vif-A3G interactions: Validation (AID 588379); also: 0% is about no effect
DNA dC->dU-editing enzyme APOBEC-3G (Homo sapiens), sequence (Q9HC16 whole entry, looked up): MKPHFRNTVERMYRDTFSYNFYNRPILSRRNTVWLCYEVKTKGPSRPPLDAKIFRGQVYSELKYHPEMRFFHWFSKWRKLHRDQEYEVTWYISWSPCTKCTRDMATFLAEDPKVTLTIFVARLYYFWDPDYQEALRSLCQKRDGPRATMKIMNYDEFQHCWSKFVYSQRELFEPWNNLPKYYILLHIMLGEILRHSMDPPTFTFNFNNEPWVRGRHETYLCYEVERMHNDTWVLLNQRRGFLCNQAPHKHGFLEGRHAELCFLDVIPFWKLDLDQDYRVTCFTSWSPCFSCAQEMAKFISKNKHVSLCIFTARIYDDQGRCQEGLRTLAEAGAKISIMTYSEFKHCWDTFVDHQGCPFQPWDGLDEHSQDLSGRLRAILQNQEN
How it was run: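 HeLa cells stably expressing Vif and A3G-eYFP, 700 cells/well, incubated overnight at 37 deg C, then exposed to compound overnight at 37 deg C. Inhibition of Vif-mediated degradation read as increased yellow fluorescence (Ex 488/Em 500-530) by laser-scanning cytometry.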

[20] = system: Zika virus NS2B-NS3 protease; experiment: Primary screen GU AMC qHTS for Zika virus inhibitors (AID 1347154);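 also: 0% = no-inhibitor control and -100% = no-enzyme control; nearly all actives have a fitted effect of over 70% in size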
How it was run: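 Unlinked Zika NS2B hydrophilic domain/NS3 protease domain noncovalent complex (25 nM final) in 10 mM Tris-HCl pH 8.0, 0.01% Tween 20, with AMC peptide substrate. Fluorescence (ex 340, em 450 nm) change over 15 min, room temperature; percent inhibition fitted to 4-parameter Hill equation.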

[21] = Primary qHTS for small molecule stabilizers of the endoplasmic reticulum resident proteome: Secreted ER Calcium Modulated Protein (SERCaMP) assay (AID 1508630); also: % is scaled to controls: 0 for no effect and ±100 for the full control effect
How it was run: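 GLuc-SERCaMP-expressing SH-SY5Y cells, pretreated 16 h with compound, are challenged with thapsigargin to empty ER calcium stores; after 4 h, coelenterazine is added directly to the medium and luminescence is imaged.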

[22] = biological target: Cytochrome P450 1A2 (Homo sapiens) (UniProt P05177); experiment: p450-cyp1a2 (AID 410; calls by dose curve; also: potency is read from the fitted curve at half-maximal effect)
How it was run: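 Luminescent readout of luciferin formed from Luciferin-ME by human CYP1A2; data normalized against complete inhibition by 57 uM furafylline. Enzyme 20nM, substrate 100uM at Km, 100mM KPO4 buffer, 60 min reaction at room temperature.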

[23] = biological target: Cytochrome P450 2C19 (Homo sapiens) (UniProt P33261); experiment: qHTS Assay for Inhibitors and Substrates of Cytochrome P450 2C19 (AID 899); also: potency is read from the fitted curve at half-maximal effect; nearly all actives have a fitted effect of over 60% in size
Cytochrome P450 2C19 (Homo sapiens), sequence (P33261 whole entry, looked up): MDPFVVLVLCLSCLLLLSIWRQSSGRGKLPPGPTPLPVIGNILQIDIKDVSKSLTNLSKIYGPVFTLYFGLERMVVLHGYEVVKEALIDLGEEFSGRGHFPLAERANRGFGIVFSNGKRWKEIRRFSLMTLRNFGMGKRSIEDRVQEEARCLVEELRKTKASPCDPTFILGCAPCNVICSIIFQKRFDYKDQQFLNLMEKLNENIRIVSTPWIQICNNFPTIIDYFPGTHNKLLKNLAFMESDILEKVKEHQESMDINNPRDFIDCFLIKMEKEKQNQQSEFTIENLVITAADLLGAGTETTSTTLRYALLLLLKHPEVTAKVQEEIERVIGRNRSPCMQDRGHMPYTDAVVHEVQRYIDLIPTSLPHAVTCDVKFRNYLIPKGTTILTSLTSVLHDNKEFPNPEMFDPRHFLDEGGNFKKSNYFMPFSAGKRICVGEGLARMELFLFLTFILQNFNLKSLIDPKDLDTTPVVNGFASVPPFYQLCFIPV
How it was run: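 Human CYP2C19 (5nM) with Luciferin-H EGE at 10uM (its KM) in 50mM KPO4 was preincubated with compound for 10 min at 37C. NADPH regeneration started a 60 min 37C reaction. Luciferin was read by luminescence, normalized to 57uM ketoconazole.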

[24] = biological target: Rap guanine nucleotide exchange factor 3 (Homo sapiens) (UniProt O95398); experiment: Confirmatory qHTS for antagonist of cAMP-regulated guanine nucleotide exchange factor 3 (EPAC1) (AID 1645880);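 also: plate controls were DMSO only for no effect and full effect of the ATA control for full effect; nearly all actives have a fitted effect of over 55% in size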
Rap guanine nucleotide exchange factor 3 (Homo sapiens), sequence (O95398 whole entry, looked up): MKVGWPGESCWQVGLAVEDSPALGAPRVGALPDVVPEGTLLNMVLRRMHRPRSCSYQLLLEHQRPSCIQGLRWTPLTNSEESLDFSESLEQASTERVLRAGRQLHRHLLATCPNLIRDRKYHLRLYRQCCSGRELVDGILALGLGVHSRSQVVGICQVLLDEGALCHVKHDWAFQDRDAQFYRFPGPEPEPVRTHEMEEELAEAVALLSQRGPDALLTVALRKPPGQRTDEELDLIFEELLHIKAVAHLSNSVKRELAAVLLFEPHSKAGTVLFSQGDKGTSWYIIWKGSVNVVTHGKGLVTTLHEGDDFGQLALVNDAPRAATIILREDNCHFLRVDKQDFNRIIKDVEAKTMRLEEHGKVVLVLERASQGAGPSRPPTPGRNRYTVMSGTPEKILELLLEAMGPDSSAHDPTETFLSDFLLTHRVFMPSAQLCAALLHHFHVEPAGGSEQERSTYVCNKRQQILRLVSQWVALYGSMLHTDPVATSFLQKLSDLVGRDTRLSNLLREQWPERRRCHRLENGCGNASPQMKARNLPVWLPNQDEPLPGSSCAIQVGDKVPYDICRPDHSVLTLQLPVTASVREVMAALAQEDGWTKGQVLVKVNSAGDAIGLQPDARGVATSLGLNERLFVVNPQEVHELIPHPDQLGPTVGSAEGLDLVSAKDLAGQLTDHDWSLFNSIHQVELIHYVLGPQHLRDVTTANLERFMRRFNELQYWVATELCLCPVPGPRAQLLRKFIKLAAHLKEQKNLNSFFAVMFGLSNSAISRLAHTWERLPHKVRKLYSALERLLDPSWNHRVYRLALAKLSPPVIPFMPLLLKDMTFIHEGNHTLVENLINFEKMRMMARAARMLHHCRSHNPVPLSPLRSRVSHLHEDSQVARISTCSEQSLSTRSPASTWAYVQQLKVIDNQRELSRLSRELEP
How it was run: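 Nucleotide exchange uses 100 nM EPAC1, 250 nM RAP1B-BODIPY-GDP and 50 uM GDP, with compounds in a concentration-titration series. After 5 min at room temperature, fluorescence (480 nm ex/540 nm em) is read every 5 min for 30 min. Data are normalized to control ATA and DMSO.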

[25] = biological target: Rap guanine nucleotide exchange factor 3 (Homo sapiens) (UniProt O95398); experiment: Confirmatory qHTS for agonist of cAMP-regulated guanine nucleotide exchange factor 3 (EPAC1) (AID 1645881);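 also: EPAC1 catalysed release of BODIPY-GDP from Rap1B seen as fluorescence loss; 100% = effect of cAMP agonist control; nearly all actives have a fitted effect of over 75% in size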
[26] = biological target: Rap guanine nucleotide exchange factor 4 (Homo sapiens) (UniProt Q8WZA2); experiment: Confirmatory qHTS for agonist of cAMP-regulated guanine nucleotide exchange factor 4 (EPAC2) (AID 1645884);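 also: nucleotide exchange releases bodipy-GDP from Rap1 and this lowers its fluorescence; % is scaled to controls: 0 for no effect and ±100 for the full control effect; nearly all actives have a fitted effect of over 65% in size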
[27] = measured here: cell count channel max response
[28] = measured here: lipid channel max response

N[C@]1(C(=O)O)CCc2cc(C(=O)O)ccc21
active: Potency [15] 15.8 µM
23.6%: max response [18, 28]
14.2%: max response [18, 27]
inactive: activity change, negative = inhibition [1] 2.45% | activity change, negative = inhibition [2] 3.1% | activity, negative = inhibition [3] -13% | Potency [4] > 46 µM | Potency [5] > 46 µM | Potency [6] | Potency [7] | outcome [8] | Potency [9] | Potency [10] | Potency [11] | Potency [12] | Potency [13] | outcome [14] | outcome [16] | outcome [17] | activity change, negative = inhibition [18] 5.84% | Potency [19] | Potency [20] | Potency [21]

Cc1[nH]c(/C=C2/C(=O)Nc3ccc(S(=O)(=O)Cc4c(Cl)cccc4Cl)cc32)c(C)c1C(=O)N1CCCC1CN1CCCC1 (centres undefined)
inactive: Potency [20] | Potency [21]

CCC(=O)N[C@@H]1Cc2ccccc2[C@@H](c2ccccc2)C1
13.4%: max response [18, 27]
inactive: Potency [4] > 46 µM | Potency [5] > 46 µM | Potency [6] | activity change, negative = inhibition [18] 10.8% | Potency [19] | Potency [20] | Potency [21] | Potency [24] | outcome [25] | outcome [26]
active: Potency [22] 15.8 µM | Potency [23] 7.94 µM
28.8%: max response [18, 28]
